Inhibition data for 63 compounds are collected here from PubChem BioAssay AID1626 (SRMLSC, 2009).

As usually defined, the inhibition is the change of the read-out against control, counted positive when it falls.

The structures appear in SMILES notation. In all, about 220,000 compounds went through this assay and about 2,000 (0.91%) were called active. Another 2% or so got no clear call; they are omitted. Only a sample is shown. Potency and affinity values are given separately. Values without a mark were called inactive. Cut-off read from the data, not from the text of the source: inconclusive = inhibition above about 80% without an active follow-up result; inactive = below that; test concentration not stated here.

This experiment in a line: M. tuberculosis H37Rv growth inhibitors, H37Rv strain (AID 1626).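 Note: bacteria incubated seven days before Alamar blue readout; 0% = bacteria only wells and 100% = bacteria with antibiotic wells.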 The conditions noted are these: hits give high values, concentration not given here.
For `COc1ccc(-c2[nH]n(-c3ccc([N+](=O)[O-])cc3)c(=O)c2C=NCc2ccccc2)cc1`, the inhibition was -1.64%.

As to `C=CCC1(NC(C)c2ccccc2)CCCCC1` (stereo not drawn), the inhibition was -4.87%.

For the compound `O=C(Nc1ccc(-c2noc(COc3ccccc3Cl)n2)cc1)c1ccco1`, the inhibition is 0.69%.

With `COc1cc(/C=C2/SC(=O)N(Cc3ccccc3Cl)C2=O)ccc1OCc1ccncc1`, the inhibition is 3.75%.

`COCCNC(=O)C(c1ccncc1)N(C(=O)c1sc(C)nc1C)c1cccc(C)c1` (stereo not drawn): the inhibition was -4.16%.

As to `Cc1ccc(NC(=O)c2cc3c(=O)oc4ccc(C)cc4c3s2)nc1`, the inhibition is -3.16%.

Turning to `Cc1ccc2c(c1)CC1(CN2C)C(=O)NC(=O)N(CCc2ccccc2)C1=O` (stereo not drawn), the inhibition is -6.53%.

Turning to `Cc1oc(CC(C)C)cc1C(=O)Nc1cccc2ccccc12`, the inhibition is -8.7%.

For `Cn1c(=O)[nH]c(=O)c2c1nc(SCC(=O)Nc1ccccc1)n2Cc1ccccc1`, the inhibition is 4.62%.

`CCn1c(-c2cccnc2Cl)nc2cc(Cl)c(Cl)cc21`: the inhibition was 13.1%.

As for `CCOCCCn1c(=S)[nH]c2cc(C(=O)N3CCN(C)CC3)ccc2c1=O`, the inhibition is -9.01%.

As for `CCc1ccc(NC2CC(=O)N(CCc3ccc(OC)c(OC)c3)C2=O)cc1` (stereo not drawn), the inhibition is 6.46%.

For `O=C(/C=C/NNC(=O)c1ccc(Cl)cc1)c1ccccc1`, the inhibition is 2.77%.

As to `O=C(/C=C/Sc1ncn[nH]1)c1ccc(Cl)cc1`, the inhibition was 6.21%.

With `CCC(=O)NCCCc1nc(-c2ccccc2)no1`, the inhibition was -4.65%.

`COc1ccccc1N1CCN(C(=O)Cn2nc3n(C)c4ccccc4n3c(=O)c2=O)CC1`: the inhibition was 0.2%.

Turning to `COc1ccccc1NCC(=O)n1nc(C)cc1C`, the inhibition was -3.99%.

As to `Cc1occc1-c1nnc(SCC(=O)NCCc2ccccc2)n1Cc1ccccc1`, the inhibition was -7.81%.

For `Cc1occc1-c1nnc(SCC(=O)Nc2ccccn2)o1`, the inhibition is 10%.

With `O=C(CSc1nc2ccccc2o1)c1ccccc1`, the inhibition was 9.75%.

For `O=C(CSc1nc2ccccc2o1)Nc1ccccc1`, the inhibition was -0.33%.

As to `COc1ccc(CCNC(=O)CSc2nc3ccccc3o2)cc1`, the inhibition was 96.4%.

For the compound `CCS(=O)(=O)c1ccc2oc(SCC(=O)NCCc3ccccc3)nc2c1`, the inhibition is 3.18%.

With `O=C(CSc1nc2ccccc2o1)Nc1nncs1`, the inhibition is 2.93%.

As to `Cc1ccc(-c2csc(NC(=O)CSc3nc4ccccc4o3)n2)cc1`, the inhibition is 65.3%.

Turning to `Cc1ccc(NC(=S)Nc2cc(C)on2)cc1`, the inhibition is 4.76%.

On to `COc1ccc(NC(=O)C2CCCN(S(=O)(=O)c3cccc4nonc34)C2)cc1OC` (stereo not drawn), for which the inhibition was 0.88%.

Consider `CCOC(=O)c1c(-c2ccc(C)s2)csc1N`, for which the inhibition is 3.65%.

Regarding `Cc1nc2c(C#N)cnn2c2c1CCNN2C`, the inhibition was -8.46%.

Regarding `COc1ccccc1-c1cc(C(=O)N2CCN(c3ccc(F)cc3)CC2)no1`, the inhibition was 4.4%.

On to `Cc1cccc(NC(=O)NNS(=O)(=O)c2ccc(F)cc2)c1`, for which the inhibition is 7.42%.

For `O=C(CN1CCN(C(=O)c2ccco2)CC1)N1CCc2[nH]c3ccccc3c2C1`, the inhibition was 7.26%.

On to `COc1ccc(C2CC(=O)C3=C(C2)Nc2ncnn2C3c2ccccc2)cc1` (stereo not drawn), for which the inhibition is -8.64%.

Take `Cc1nnc(NC(=O)CSc2nc3ccccc3o2)s1`: the inhibition is -1.02%.

`O=C(CSc1nc2ccccc2o1)Nc1nc2ccccc2s1`: the inhibition is -3.19%.

With `Cc1ccccc1Cn1nnc(-c2ccc(C(=O)O)cc2)n1`, the inhibition is -5.85%.

For `Nc1nc(-c2ccc3c(c2)OCCO3)cs1`, the inhibition is 78.2%.

For the compound `N#Cc1cncc(-c2ccc3c(c2)OCCOCCOCCOCCOCCO3)n1`, the inhibition was 5.9%.

With `Cc1ccc(-n2ncc3c2ncn2c(C)nnc32)cc1C`, the inhibition was 14.5%.

Regarding `NC(=O)c1ccc(-c2csnn2)cc1`, the inhibition was 0.58%.

As to `CC(C)(C)C(=O)Nc1ccc(-c2csnn2)cc1`, the inhibition was -0.28%.

Consider `Cc1ccc(NC(=O)C(C)OC(=O)c2ccc(NS(=O)(=O)c3ccc(F)c(F)c3)cc2)cc1` (stereo not drawn), for which the inhibition was -2.38%.

With `Cc1nc2c(c(=O)n1CCC(C)C)c1nc3ccccc3nc1n2CC1CCCO1` (stereo not drawn), the inhibition was 2.15%.

Regarding `CC1CCN(S(=O)(=O)c2cccc(-c3cn4cc(Cl)ccc4n3)c2)CC1`, the inhibition is -1.37%.

For the compound `O=C(O)CCN1C(=O)C2C3c4ccccc4C(c4ccccc43)[C@@H]2C1=O` (stereo partly drawn), the inhibition is -2.72%.

With `Cc1ccccc1-n1nc(C)c2c1N=C1C(Cl)=CC(Cl)=CN1C2c1ccc(C(=O)O)cc1` (stereo not drawn), the inhibition is -4.15%.

For `CC(=O)Nc1ccc(NC2=Nc3ccccc3N3C2=Nc2c(c(C)nn2-c2ccccc2)C3c2ccccc2)cc1` (stereo not drawn), the inhibition is 75.1%.

With `CCCc1nnc(NC(=O)OCC)s1`, the inhibition was 4.01%.

For `CC(NC(=O)C1CC1)C(c1cccs1)N1CCOCC1` (stereo not drawn), the inhibition was 4.47%.

For `O=C(CSc1nnc(Cc2ccccc2)o1)c1ccc(F)cc1`, the inhibition was 6.24%.

As for `Cn1c(NC(=O)/C=C/c2ccco2)cc(=O)n(C)c1=O`, the inhibition was -0.44%.

Regarding `Nc1c(C(=O)NC23CC4CC(CC(C4)C2)C3)sc2nc3c(c(C(F)(F)F)c12)CCC3`, the inhibition was -10.2%.

As for `COc1ccc(NC(=O)c2sc3nc(Cc4ccccc4)cc(C(F)(F)F)c3c2N)cc1OC`, the inhibition was 7.82%.

Consider `CCNC(=S)Nc1sc2c(c1C#N)CCC(C)C2` (stereo not drawn), for which the inhibition was 9.49%.

Consider `CN(C)c1ccc(N2CN=C3SCC(=O)N3C2)cc1`, for which the inhibition is -6.22%.

As for `Cc1cc(C)cc(N2CN=C3SCC(=O)N3C2)c1`, the inhibition was 4.22%.

With `O=C1CSC2=NCN(c3ccccc3)CN12`, the inhibition was 5.48%.

As for `Cc1ccc(N2CN=C3SCC(=O)N3C2)cc1C`, the inhibition is 73.8%.

For `O=C1CN(C(=S)Nc2ccc(OC(F)F)cc2)CCN1`, the inhibition was 5.94%.

Turning to `CCOc1cc(C=O)cc(Br)c1OCC(N)=O`, the inhibition is -0.11%.

Regarding `COc1ccc(/C(O)=C2/C(=O)C(=O)N(CCN3CCOCC3)C2c2cccnc2)cc1OC` (stereo not drawn), the inhibition was -6.27%.

Consider `Cc1nc(CS(=O)c2ccc(Cl)cc2)cc(N2CCOCC2)n1` (stereo not drawn), for which the inhibition was 5%.

Turning to `COCc1cc(Sc2ccc(Cl)cc2)nc(C)n1`, the inhibition was 18.1%.
